Experimental findings from PubChem BioAssay (Tox21) are described below.

Assay [1] is described as follows: qHTS assay to identify small molecule agonists of the vitamin D receptor (VDR) signaling pathway - cell viability counter screen (AID 743224). Also: nearly all actives have a fitted effect of over 50% in size. Also: potency is read from the fitted curve at half-maximal effect. Put shortly: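 Compounds were pin-transferred onto VDR-bla cells plated 4 h earlier; following 16 h incubation at 37C, cell viability was quantified by CellTiter-Glo luminescence after 30 min at room temperature.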
Assay [2] is described as follows: qHTS assay to identify small molecule agonists of the NFkB signaling pathway (AID 1159509; active = well fitted curve in the direction sought with a large enough effect in the signal ratio in the repeat runs, not every such curve was filed as active; the % refers to the signal ratio; also: series mostly up to about 61 µM). An outline of the steps:
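Agonist activity was read as beta-lactamase-driven FRET change (460 and 530 nm emission, 405 nm excitation) following 1.5 hr substrate loading at room temperature. Beforehand, ME-180 NFkB-bla reporter cells were treated with compounds for 5 hr at 37 C.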

The nature of assay [3]: qHTS assay to identify small molecule agonists of the NFkB signaling pathway - cell viability counter screen (AID 1159515; calls by dose curve; also: series mostly up to about 61 µM; nearly all actives have a fitted effect of over 55% in size). Put shortly: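 Parallel cytotoxicity counter screen in ME-180 cells carrying an NFkB-response-element beta-lactamase reporter, 2,000 cells/well. Compound exposure lasted 5 hr at 37 C, 5% CO2. Cell viability was quantified by CellTiter-Glo luminescence.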
(In general: In qHTS, concentration-response curves come from the screen itself.)

The nature of assay [4]: qHTS assay to identify small molecule agonists of the endoplasmic reticulum stress response signaling pathway (AID 1159516; active = well fitted activation curve with a large enough effect in the signal ratio in the repeat runs, not every such curve was filed as active; the % refers to the signal ratio). An outline of the steps:
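Using a HeLa line with an ESRE-driven beta-lactamase gene, agonist activity was measured by FRET substrate fluorescence (460 and 530 nm emission) after cells were treated with compounds for 5 hr at 37 C and 5% CO2.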

Assay [5] is described as follows: qHTS assay to identify small molecule antagonists of the retinoid-related orphan receptor gamma (ROR-gamma) signaling pathway - cell viability counter screen (AID 1159520). Also: nearly all actives have a fitted effect of over 50% in size. Also: potency is read from the fitted curve at half-maximal effect. Put shortly: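 Tet-on ROR gamma CHO cells were given compounds for 2 hr, then doxycycline hyclate at 1 uM final, and incubated 16 hr at 37 C. Viability was measured as ATP content by CellTiter-Glo luminescence.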

The target of assay [6] is Nuclear receptor ROR-gamma (Homo sapiens) (UniProt P51449). The assay is described as follows: qHTS assay to identify small molecule antagonists of the retinoid-related orphan receptor gamma (ROR-gamma) signaling pathway (AID 1159521; also: nearly all actives have a fitted effect of over 50% in size; also: potency is read from the fitted curve at half-maximal effect). An outline of the steps:
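Luminescence readout (ONE-Glo, 30 min RT) after 16 h doxycycline induction; loss of signal scored as antagonism. CHO cells with TET-inducible RORγ and RORE-LUC reporter; compounds added 2 h before 1 uM final doxycycline.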

Assay [7] can be described thus: qHTS assay to identify small molecule agonists of the AP-1 signaling pathway - cell viability counter screen (AID 1159525; calls by dose curve; also: nearly all actives have a fitted effect of over 55% in size). Put shortly: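 Same-well cytotoxicity counter screen of the Tox21 10K library in ME-180 cells. The readout is ATP-dependent luminescence after 5 h compound treatment. Data are normalised to DMSO and tetra n-octyl ammonium bromide controls.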

Assay [8] in a line: qHTS assay to identify small molecule agonists of the RXR signaling pathway - cell viability counter screen (AID 1159529). Also: nearly all actives have a fitted effect of over 50% in size. Also: potency is read from the fitted curve at half-maximal effect. Put shortly: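 Luminescence from CellTiter-Glo (30 min, RT) measured viability in the same wells as the beta-lactamase reporter readout. Cells: GeneBLAzer RXR-alpha HEK 293T, 2% charcoal-stripped FBS. Compound exposure 16 hr, 37 C.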
Assay [9] can be described thus: qHTS assay to identify small molecule antagonists of the retinoid acid receptor (RAR) signaling pathway - cell viability counter screen (AID 1159551). Also: nearly all actives have a fitted effect of over 35% in size. Put shortly:
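ATP-based viability, C3RL4 cells, 6 h at 37 C with 1 uM final retinol co-added after compound; luminescence read 30 min post CellTiter-Glo, RT.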

Assay [10] in a line: qHTS assay to identify small molecule antagonists of the estrogen related receptor (ERR) signaling pathway - cell viability counter screen (AID 1224818).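 Also: series mostly up to about 46 µM; viability measured after 17.5 h of compound exposure.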 Put shortly:
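Quantitative high-throughput viability counter screen in ERR cells. Compounds (DMSO) incubated 17.5 h at 37 C; read-out was CellTiter-Fluor fluorescence.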

A short description of assay [11]: qHTS assay to identify small molecule antagonists of the vitamin D receptor (VDR) signaling pathway - cell viability counter screen (AID 743225). Also: nearly all actives have a fitted effect of over 50% in size. Put shortly: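 Viability counter screen run in the same wells as the beta-lactamase reporter assay: HEK 293T VDR-UAS-bla cells, 16 h compound exposure at 37C with 3 nM (final) 1-alpha,25-dihydroxyvitamin D3. CellTiter-Glo luminescence, 30 min, room temperature.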

Assay [12] can be described thus: qHTS assay to identify small molecule agonists of the endoplasmic reticulum stress response signaling pathway - cell viability counter screen (AID 1159517; calls by dose curve). Put shortly:
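In parallel with the ESRE reporter read, cytotoxicity was scored by CellTiter-Glo luminescence (30 min, room temperature) on HeLa ESRE-bla cells dosed for 5 hr.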

Assay [13] is described as follows: qHTS assay to identify small molecule agonists of the AP-1 signaling pathway (AID 1159526; calls by dose curve).
A short description of assay [14]: qHTS assay to identify small molecule antagonists of the retinoic acid receptor (RAR) signaling pathway (AID 1159552; also: nearly all actives have a fitted effect of over 50% in size; also: potency is read from the fitted curve at half-maximal effect). An outline of the steps: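 Luminescence from a RARE luciferase reporter in C3RL4 cells served as read-out. Cells received compounds together with 1 uM final retinol and incubated 6 hr at 37 C before detection reagent was added for 30 min at room temperature.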

Assay [15] in a line: qHTS assay to identify small molecule agonists of the retinoic acid receptor (RAR) signaling pathway (AID 1159553). An outline of the steps: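 Quantitative high-throughput format: the Tox21 10K library was tested on C3RL4 RARE-luciferase cells for 6 hr at 37 C and 5% CO2, with luminescence measured after a 30 min room-temperature reagent step.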
Assay [16] concerns the target Retinoic acid receptor RXR-alpha (Homo sapiens) (UniProt P19793). The experiment in a line: qHTS assay to identify small molecule agonists of the RXR signaling pathway (AID 1159527; calls by dose curve; also: nearly all actives have a fitted effect of over 35% in size). Put shortly: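 Agonist mode; 9-cis retinoic acid positive control. HEK 293T UAS-bla reporter cells, 2% charcoal-stripped FBS, 16 hr compound exposure at 37 C/5% CO2. LiveBLAzer B/G FRET substrate 2 hr RT; ex 405, em 460/530 nm.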

Assay [17] can be described thus: qHTS assay to identify small molecule antagonists of the estrogen related receptor (ERR) signaling pathway (AID 1224819). Put shortly:
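ERR reporter cell line (NTP) plated at 2,000 cells/well, settled 6 h at 37C/5% CO2, then exposed to LOPAC compounds for 18 h at 37C. One-Glo luciferase luminescence read after 30 min at room temperature.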

The nature of assay [18]: qHTS assay to identify small molecule agonists of the estrogen related receptor (ERR) signaling pathway (AID 1224820). An outline of the steps: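 After 6 h plating (2,000 cells/well) and 18 h compound treatment at 37 C, ERR cells were lysed with One-Glo and luminescence read after 30 min at room temperature.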
Assay [19] relates to estrogen-related receptor alpha (ERRalpha) with PGC-1alpha coactivator, human. The assay is described as follows: qHTS assay to identify small molecule antagonists of the estrogen related receptor signaling pathway with the pleiotropic PPARgamma coactivator (PGC) (AID 1224821; calls by dose curve). An outline of the steps:
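Luminescence from One-Glo luciferase reagent (30 min, room temperature) measured after 18 h compound treatment at 37 °C. Cells carry the PGC/ERR reporter and were seeded 6 h prior to dosing.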

“And” between values parts separate entries of the source, which are not always exact repeats. Equal values may be shown once. Inconclusive results are not listed. Some structures have more than one record in an assay (separate samples or runs), and their calls can disagree. The source made the active and inactive calls. Unless noted, calls follow the shape of the dose curve; as a rule, active = well fitted curve in the direction sought with a large enough effect in the repeat runs; inconclusive = weak or mixed curves; inactive = no such curve, though single readings can be large; an effect the other way counts as inactive or inconclusive.

Retinoic acid receptor RXR-alpha (Homo sapiens), sequence (P19793 whole entry, looked up): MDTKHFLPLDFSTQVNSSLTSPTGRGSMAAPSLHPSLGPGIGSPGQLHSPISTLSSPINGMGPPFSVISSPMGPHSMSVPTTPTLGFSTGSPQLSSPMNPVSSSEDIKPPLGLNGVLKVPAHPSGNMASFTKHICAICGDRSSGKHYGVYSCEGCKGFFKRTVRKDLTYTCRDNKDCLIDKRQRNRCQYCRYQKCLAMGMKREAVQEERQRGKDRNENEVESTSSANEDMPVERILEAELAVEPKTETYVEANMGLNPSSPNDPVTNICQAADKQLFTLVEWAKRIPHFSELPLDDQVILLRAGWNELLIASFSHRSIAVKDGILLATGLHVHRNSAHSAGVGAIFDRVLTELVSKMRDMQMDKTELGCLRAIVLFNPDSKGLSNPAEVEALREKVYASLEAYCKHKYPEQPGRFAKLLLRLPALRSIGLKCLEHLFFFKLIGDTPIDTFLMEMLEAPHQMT

Consider `CNCCCC12CCC(c3ccccc31)c1ccccc12`, for which the Potency in assay [1] was 21.9 µM (active) and inactive; in assay [5] it was 61.1 µM (active) and inactive; in assay [6], 34.4 µM (active) and inactive; in [8], 21.9 µM (active) and inactive. The result in assay [2] was inactive. The Potency entry in assay [3], in assay [4], in [7], in assay [9] and in assay [10] was “inactive” in each case.
In the case of `COc1cccc2c1C(=O)c1c(O)c3c(c(O)c1C2=O)C[C@@](O)(C(=O)CO)C[C@@H]3O[C@H]1C[C@H](N)[C@H](O)[C@H](C)O1`, the Potency entry in assay [1], in assay [11], in assay [3], in [12], in assay [6] and in assay [7] was “inactive” throughout. For the same molecule, the Potency result in [9] and in assay [15] was “inactive” each time. Further, the outcome in assay [2] and in assay [13] was inactive. Moreover, the Potency in assay [14] was 3.85 µM (active).
As to `OC1CCCCCCCCCCC1`, the Potency result in assay [1], in assay [3], in [12], in assay [5], in [6] and in assay [7] was “inactive” throughout. Also, the Potency entry in [8], in assay [9] and in assay [14] was “inactive” each time. For the same molecule, the result in assay [2] was inactive.
For the molecule `CC(C)=CCC/C(C)=C\CO`, the Potency entry in [1], in assay [3], in [4], in assay [12], in assay [5] and in assay [6] was “inactive” each time. Also, the Potency entry in assay [7], in assay [16], in assay [8] and in assay [9] was “inactive” in each case. Also, the outcome in assay [13] was inactive.
With `O=C1c2cccc(O)c2C(=O)c2c(O)cccc21`, the Potency result in [1], in assay [3], in assay [12], in [5], in [6] and in assay [7] was “inactive” throughout. The Potency result in [8], in [9] and in [14] was “inactive” each time. In assay [2], the outcome was inactive.
As for `Cc1ccc(C(=O)c2cc(O)c(O)c([N+](=O)[O-])c2)cc1`, the Potency entry in [11], in [3], in assay [4], in [12], in [7] and in assay [8] was “inactive” throughout. Moreover, the Potency entry in assay [9] was “inactive”. For the same molecule, the result in [2] and in assay [13] was inactive. Besides, the Potency in assay [6] was 27.3 µM (active) and 26.6 µM (active).
`CC1=CC2C3CC(C=C3C)C2C1` (stereo not drawn): the Potency entry in assay [1], in assay [11], in [3], in assay [4], in [12] and in assay [6] was “inactive” each time. In addition, the Potency result in assay [7], in assay [16], in assay [8] and in [9] was “inactive” throughout. Moreover, the outcome in assay [2] and in assay [13] was inactive.
As to `Nc1ncn([C@@H]2O[C@H](CO)[C@@H](O)[C@H]2O)c(=O)n1`, the Potency entry in assay [1], in [11], in assay [3], in assay [12], in assay [7] and in [8] was “inactive” throughout. The Potency entry in [9] was “inactive”. In addition, the result in assay [2], in [13] and in assay [18] was inactive. The Potency in assay [6] was 1.72 µM (active) and 3.35 µM (active); in assay [14], 27.3 µM (active) and 29.8 µM (active); in [17] it was 0.619 µM (active); in assay [19], 3.1 µM (active).
For `COC(C)COC(C)COC(C)CO` (stereo not drawn), the Potency entry in assay [1], in [3], in assay [4], in [12], in assay [6] and in assay [7] was “inactive” each time. In addition, the Potency result in [8] and in assay [9] was “inactive” throughout. Also, the molecule was classed as inactive in [2] and in assay [13].
Turning to `c1ccc2cc(Nc3ccc(Nc4ccc5ccccc5c4)cc3)ccc2c1`, the Potency result in assay [1], in assay [3], in assay [12], in assay [5], in assay [6] and in assay [7] was “inactive” each time. The Potency result in assay [16], in [8], in assay [9], in assay [14] and in assay [15] was “inactive” throughout. The molecule was classed as inactive in [2] and in assay [13].
For `COc1ccc(C(=O)CC(=O)c2ccc(C(C)(C)C)cc2)cc1`, the Potency entry in assay [1], in assay [11], in assay [3], in assay [4], in assay [12] and in assay [7] was “inactive” throughout. Also, the Potency result in assay [16], in [8], in assay [9] and in assay [14] was “inactive” each time. In addition, the result in assay [2] and in [13] was inactive.
